23 compounds from PubChem BioAssay (NCATS) can be followed below.

Molecules are shown by their SMILES. Results filed as inconclusive are left out. Unmarked numbers belong to inactive results. Active and inactive are the calls of the source. The call rests on the fitted dose curve; in most records, active means well fitted curve in the direction sought with a large enough effect; inconclusive means small, poorly fitted or top-dose-only effect, or another doubt; inactive means no such curve, though single readings can be large; an effect the other way counts as inactive or inconclusive.

The subject of experiment [1] is HEK293T. The experiment can be described thus: qHTS assay to identify novel small-molecules to repurpose for Merkel cell carcinoma treatment (AID 1296009). Further: nearly all actives have a fitted effect of over 60% in size. Further: potency means the concentration at half of the fitted maximal effect. Conditions: MCC and control cell lines, CellTiter-Glo viability, 72 h; series mostly up to 44.8 µM. In short, it runs like this: (§1)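 Luminescence from CellTiter-Glo, read 10 min after addition at room temperature, reported viability following a 72 hr, 37 degree celsius treatment with NPC or MIPE compounds in titration; values normalized to plate controls.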
A general note: Quantitative high-throughput screening tests each substance at several concentrations.

The subject of experiment [2] is MCC-13. The experiment is described as above. Conditions: MCC and control cell lines, CellTiter-Glo viability, 72 h; series mostly up to 46 µM. In short, it runs like this:
as §1
For orientation: ATP-based viability assays read luminescence as a measure of living cells.

The test system of experiment [3] is MCC-26. The experiment is described as above. Conditions: MCC and control cell lines, CellTiter-Glo viability, 72 h; series mostly up to 46 µM. The method, boiled down: as §1
For experiment [4], the system named is MKL-1. The experiment is described as above. Conditions: MCC and control cell lines, CellTiter-Glo viability, 72 h; series mostly up to 46 µM. The method, boiled down:
as §1

Experiment [5] has as its system MKL-2. Described as above. The settings on record: MCC and control cell lines, CellTiter-Glo viability, 72 h; series mostly up to 46 µM. In short, it runs like this:
as §1

Experiment [6] deals with NIH3T3. The description is as above. Conditions: MCC and control cell lines, CellTiter-Glo viability, 72 h; at 44.8 µM (top of the series) unless noted. The method, boiled down: as §1
In experiment [7] the test system is UISO. The description is as above. Conditions: MCC and control cell lines, CellTiter-Glo viability, 72 h; series mostly up to 46 µM. The method, boiled down:
as §1

For experiment [8], the system named is WaGa. The experiment is described as above. Conditions: MCC and control cell lines, CellTiter-Glo viability, 72 h; series mostly up to 46 µM. The method, boiled down: as §1
For experiment [9], the system named is C33A. The experiment can be described thus: Primary qHTS to identify gynecologic anti-cancer compounds using libraries of approved drugs and bioactive compounds (AID 1345084). Further: nearly all actives have a fitted effect of over 55% in size. Conditions: Gynecologic cancer cell panel viability, ATPlite luminescence, 48 h; series mostly up to 57.5 µM. The method, boiled down:
(§2)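 Cells, 1,000 per well, plated 16 h, then exposed 48 h at 37 C to compounds. Viability by ATPlite luminescence after 15 min at room temperature.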

Experiment [10] has as its system CASKI. The description is as above. Conditions: Gynecologic cancer cell panel viability, ATPlite luminescence, 48 h; series mostly up to 57.5 µM. The method, boiled down: as §2
On the % scale 0 is the no-effect control and ±100 the full control effect.

As for `CC(=O)C1=C(O)C=C2Oc3c(C(C)=O)c(O)c(C)c(O)c3C2(C)C1=O` (stereo not drawn), the Potency entry in [1], in experiment [2], in [3], in experiment [4], in experiment [5] and in experiment [7] was “inactive” throughout. Further, the Potency result in experiment [8] is “inactive”. Further, the compound was classed as inactive in experiment [6].

On to `NC(=O)Nc1cc(-c2ccc(CN3CCOCC3)cc2)sc1C(N)=O`, for which the Potency entry in experiment [2] is “inactive”.

`OC[C@H]1OC(O)C[C@@H](O)[C@H]1O` (stereo partly drawn): the Potency result in [1], in [2], in experiment [3], in experiment [4], in experiment [5] and in experiment [7] was “inactive” throughout. In addition, the Potency result in [8] was “inactive”. Further, the compound was called inactive in experiment [6].

In the case of `Nc1nc(N)c2nc(-c3cccc(O)c3)c(-c3cccc(O)c3)nc2n1`, the Potency entry in experiment [2] is “inactive”.

In the case of `COc1cc([C@@H]2c3cc4c(cc3[C@H](O)[C@H]3COC(=O)[C@@H]23)OCO4)cc(OC)c1OC`, the Potency in experiment [2] is 662 nM (active).

As to `C#Cc1cccc(Nc2ncnc3cc(OCCOC)c(OCCO)cc23)c1`, the Potency result in [2] and in experiment [3] was “inactive” each time.

In the case of `C[C@@]12C[C@@]3(O)O[C@@H](O1)[C@]1(COC(=O)c4ccccc4)[C@@H]3C[C@@]12O[C@@H]1O[C@H](CO)[C@@H](O)[C@H](O)[C@@H]1O`, the Potency entry in [2], in experiment [3], in [4], in experiment [5], in experiment [7] and in [8] was “inactive” throughout. Further, in [6], the compound was called inactive.

For the compound `COC(=O)[C@H](CCCN=C(N)N)NS(=O)(=O)c1ccc(C)cc1`, the Potency result in [1], in experiment [2], in [4], in experiment [5], in experiment [7] and in experiment [8] was “inactive” each time.

As for `CCN1CCN(C(=O)N[C@H](C(=O)N[C@@H]2C(=O)N3C(C(=O)O)=C(CSc4nnnn4C)CS[C@@H]23)c2ccc(O)cc2)C(=O)C1=O`, in [1], the outcome is “inactive [at 9.27 µM]”. Moreover, the activity change, negative = cytotoxicity in experiment [2] is 4.78% [at 9.22 µM]; in experiment [3], -6.39% [at 9.22 µM]; in [4] it was 8.33% [at 9.22 µM]; in experiment [5] it was -17.3% [at 9.22 µM]; in experiment [7], -1.23% [at 9.22 µM]; in experiment [8] it was -1.78% [at 9.22 µM].

Turning to `Cc1cncc2cccc(S(=O)(=O)N3CCCN(C(=O)CN)C[C@@H]3C)c12`, the Potency entry in experiment [1], in experiment [5], in experiment [7], in [9] and in [10] was “inactive” in each case.

As to `Cc1cc(O)c2c(c1)C(=O)c1cccc(O)c1C2=O`, the Potency result in experiment [1], in experiment [2], in [3], in experiment [4], in experiment [5] and in experiment [7] was “inactive” in each case. For the same compound, the Potency result in experiment [8] was “inactive”.

`O=C(O)CCCCCC(=O)NN=C1CCCC1`: the Potency result in [1], in experiment [2], in [3], in experiment [4], in [5] and in experiment [7] was “inactive” in each case. The Potency entry in experiment [8] is “inactive”.

Turning to `CC1(C)CC(O)CC(C)(C)N1[O]`, the Potency entry in experiment [1], in experiment [2], in experiment [4], in experiment [5], in experiment [7] and in experiment [8] was “inactive” in each case.

For the compound `N#Cc1cc(NC(=O)Nc2nnc(-c3ccncc3)s2)ccc1-c1cn[nH]c1`, the Potency entry in experiment [1], in [2], in [3], in experiment [4], in experiment [5] and in experiment [7] was “inactive” in each case. Moreover, the Potency entry in experiment [8] was “inactive”.

Turning to `O=C1c2c(O)cccc2[C@@H]([C@@H]2O[C@H](CO)[C@@H](O)[C@H](O)[C@H]2O)c2cc(CO)cc(O)c21`, the Potency entry in experiment [1], in experiment [2], in experiment [4], in [5], in [7] and in experiment [8] was “inactive” in each case.

For the compound `CC(=O)N[C@@H]1[C@H](O[C@@H]2c3ccc(c(Cl)c3)Oc3cc4cc(c3O[C@H]3O[C@H](CO)[C@@H](O)[C@H](O)[C@H]3NC(=O)CCCCCCCC(C)C)Oc3ccc(cc3Cl)C[C@H]3NC(=O)[C@H](N)c5ccc(O)c(c5)Oc5cc(O)cc(c5)[C@H](NC3=O)C(=O)N[C@H]4C(=O)N[C@H]3C(=O)N[C@@H]2C(=O)N[C@@H](C(=O)O)c2cc(O)cc(O[C@H]4O[C@H](CO)[C@@H](O)[C@H](O)[C@H]4O)c2-c2cc3ccc2O)O[C@H](CO)[C@@H](O)[C@@H]1O`, the Potency entry in experiment [1], in experiment [2], in experiment [3], in experiment [4], in experiment [5] and in experiment [7] was “inactive” each time. Moreover, the Potency result in experiment [8] is “inactive”.

`C=C(C)[C@@H]1CC[C@]2(C)CC[C@]3(C)[C@H](CC[C@@H]4[C@@]5(C)CC[C@H](O)C(C)(C)[C@H]5CC[C@]43C)[C@@H]12`: the Potency result in experiment [1], in experiment [2], in experiment [4], in experiment [5], in experiment [7] and in [8] was “inactive” each time. The outcome in experiment [6] was inactive.

As to `COc1cccc2c1C(=O)c1c(O)c3c(c(O)c1C2=O)C[C@@](O)(C(C)=O)C[C@H]3O[C@H]1C[C@H](N)[C@H](O)[C@H](C)O1`, the Potency was 590 nM (active) in experiment [2]; 372 nM (active) in experiment [3]; 33.2 nM (active) in experiment [4]; 23.5 nM (active) in [5]; 46.9 nM (active) in experiment [7].

Consider `CC[C@H]1OC(=O)[C@H](C)[C@@H](O[C@H]2C[C@@](C)(OC)[C@@H](O)[C@H](C)O2)[C@H](C)[C@@H](O[C@@H]2O[C@@H](C)C[C@H](N(C)C)[C@@H]2O)[C@](C)(O)C[C@@H](C)C(=O)[C@H](C)[C@@H](O)[C@]1(C)O`, for which the Potency entry in [2], in experiment [3], in experiment [4], in experiment [5], in [7] and in [8] was “inactive” in each case. The result in experiment [6] was inactive.

Regarding `CCCCOc1ccc(C(=O)Nc2ccc(F)cc2F)cc1`, the Potency result in [2], in experiment [3], in experiment [4], in experiment [5], in [7] and in experiment [8] was “inactive” throughout. Moreover, the Potency result in experiment [9] and in experiment [10] was “inactive” in each case. For the same compound, in [6], the compound was called inactive.

Take `Oc1cc2c(cc1O)C1c3ccc(O)c(O)c3OCC1(O)C2` (stereo not drawn): the Potency entry in [2], in experiment [3], in experiment [4], in [5], in experiment [7] and in experiment [8] was “inactive” throughout. In addition, the compound was classed as inactive in [6].

As to `C[C@@H]1[C@H](C)CC[C@]2(C(=O)O)CC[C@]3(C)C(=CC[C@@H]4[C@@]5(C)C[C@@H](O)[C@H](O)[C@@](C)(CO)[C@H]5CC[C@]43C)[C@@H]12`, the Potency result in [2], in experiment [3], in experiment [4], in experiment [5], in experiment [7] and in experiment [8] was “inactive” each time. The call in [6] was inactive.

In the case of `c1cc(N[C@@H]2CCNC2)nc(-c2cnc3ccc(-c4cn[nH]c4)cn23)c1`, the Potency result in [2] and in experiment [3] was “inactive” each time. The Potency is 8330 nM (active) in experiment [4], 7430 nM (active) in experiment [5] and 16600 nM (active) in [7].
